Bioassay records deposited in PubChem by National Center for Advancing Translational Sciences (NCATS).
In the library only some 9.4% were active in any assay of this set; here they are far more common.
AMA1 RON2 block = disrupts binding of P. falciparum AMA1 to RON2. AlphaScreen AMA1-biotinylated RON2 peptide binding. Potency, µM (titrated, usually from 58.2 µM), for the others: at the top dose activity change, negative = inhibition, usual class: inhibitors. hit rate 0.2% among 360,000;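 further: 0% = vehicle wells and -100% = peptide control; nearly all actives have a fitted effect of over 45% in size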
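AMA1 (3D7) with his tag at 25 nM final met compounds first, then biotinylated RON2 peptide at 25 nM; detection used donor plus acceptor beads, 10 µg/mL apiece, read by AlphaScreen after 30 min at room temperature.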
Pf growth 48h = P. falciparum growth inhibition at 48 hours (one generation) | P. falciparum luciferase growth in erythrocytes, 48 h | Potency, µM (series often up to 28.7 µM), inactives show top-dose activity change, negative = inhibition, hits mostly inhibitors | hit rate 5.9% among 310,000 | AID 504832; further: on the % scale 0 is the no-effect control and ±100 the full control effect
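Luciferase-expressing parasites in RBCs, 2% Hct / 0.1% parasitemia final; RPMI 1640 + 0.5% Albumax; 37 C, 5% CO2, one generation; luminescence read-out, lower signal = inhibition.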
SARS PLpro yeast = SARS-CoV PLP inhibition in yeast | S. cerevisiae expressing SARS-CoV PLpro, growth rescue | Potency, µM (doses to about 32.9 µM), inactives show at the top dose activity, positive = growth rescue, hits mostly activators | hit rate 0.19% among 330,000 | AID 485353; calls by dose curve; further: 0% is about no effect; nearly all actives have a fitted effect of over 55% in size
Pf growth 96h = inhibits malaria parasite growth, 96 h; AID 504834; hit rate 6.9% among 320,000; P. falciparum luciferase reporter growth, 96 h; Potency, µM (series often up to 28.7 µM), without a hit: top-dose activity change, negative = inhibition, usual class: inhibitors; further: on the % scale 0 is the no-effect control and ±100 the full control effect
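P. falciparum expressing integrated firefly luciferase, in erythrocytes at 2% hematocrit, 0.05% parasitemia, incubated with compounds 96 h at 37 C, 5% CO2. Growth inhibition read as loss of luminescence; two-generation exposure targets delayed-death apicoplast inhibitors.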
Starred values were filed as active, the others as inactive; ? = inconclusive; . = no result shown; ! = a repeat was not active; [ ] = another dose, or the depositor's remark. Unless noted, the call rests on the fitted dose curve; in most records, active means well fitted curve in the direction sought with a large enough effect; inconclusive means small, poorly fitted or top-dose-only effect, or another doubt; inactive means no such curve, though single readings can be large; an effect the other way counts as inactive or inconclusive. Potency means the concentration at half of the fitted maximal effect.

SMILES	AMA1 RON2 block	Pf growth 48h	SARS PLpro yeast	Pf growth 96h
O=C(CSCc1ccc(Cl)cc1)Nc1ccc(-c2nnc(-c3ccccc3)o2)cc1	-9%	33%	0%	-10%
NCc1ccc(S(N)(=O)=O)cc1	-2%	?	2%	3.6µM*!
CCn1ncc(C2=NOC(C(=O)Nc3cc(OC)c(Cl)cc3OC)C2)c1C (stereo not given)	-1%	10%	3%	?
Cc1[nH]c2ccccc2c1Cc1n[nH]c(=S)n1C	-26%	15%	10%	5.2µM*
COc1cccc(N2CCN(C(=O)c3ccc(CS(=O)c4ccccc4C)o3)CC2)c1 (stereo not given)	-15%	-18%	-3%	?
O=C(COC(=O)c1ccc(S(=O)(=O)N2CCOCC2)cc1)NCc1cccs1	16%	13%	-2%	-14%
Cn1c(O)c(/C=N/N2CCOCC2)c(=O)n(C)c1=S	16%	13µM*	-3%	36%
Cc1ccc(C(=O)Cn2nnc(-c3cccs3)n2)cc1	1%	65%	4%	93%
O=C(O)c1sc2cccc(Cl)c2c1Cl	-1%	?	-1%	1.3µM*
CCCCOC(=O)c1ccc(NC(=O)CSc2nnnn2C)cc1	-1%	0%	1%	10%
Cc1ccc(-c2nc(CN(C)Cc3cccc4cnccc34)c(C)o2)s1	-2%	?	-2%	13µM*
COC(=O)c1ccc2c(c1)C(C)(C)C(/C=C/c1ccc(OC)c(OC)c1OC)=[N+]2C	-5%	2.3µM*	-5%	2.3µM*
CCCC1S/C(=N/N=C/c2ccc(C)cc2)N(Cc2ccc(OC)cc2)C1=O (stereo not given)	-4%	4.1µM*	2%	10µM*
CCOc1ccccc1NC(=O)/C(C#N)=C/c1cccnc1	4%	-23%	0%	13µM*
COc1cc(N2CCOCC2)ncn1	0%	11%	-1%	77%
O=C(Nc1cccc(-c2csc(Nc3ccccc3)n2)c1)c1cc([N+](=O)[O-])cc(C(F)(F)F)c1	0%	?	1%	?
COC(=O)c1cc(Cl)c(NC(=O)c2ccc(F)cc2)cc1OC	-4%[2.32 µM]	21%	2%	9.3µM*
Cc1nc2ccccc2nc1N1CCC(C)CC1	32%	27%	.	.
COc1ccc(S(=O)(=O)CCC(=O)N2CCN(c3ccc(C(C)=O)cc3)CC2)cc1	16%	-11%	21%	8.3µM*
Nc1ccc(-c2nnn(CC(=O)N3CCCCC3)n2)cc1	32%	38%	6%	?
CCN1CCc2nc3ccccc3c(C(=O)Nc3ccc(C#N)cc3)c2C1	-2%	?	-1%	2.6µM*
O=C(Nc1nc(-c2ccc(F)cc2)cs1)C1CCN(C(=O)c2ccc(F)cc2)CC1	-5%	?	1%	6.6µM*
CCOC(=O)N/N=C/c1ccccc1OCc1ccc(Cl)cc1	-1%[11.6 µM]	2.9µM*	6%	2.1µM*
Cc1cc(CC(C)CC(C)(C)C)n(O)c(=O)c1 (stereo not given)	.	4.8µM*	.	3µM*
COc1ccccc1NC(=S)NNC(=O)c1nn(C)c(C)c1Cl	-9%	.	8%	13%
SMILES	AMA1 RON2 block	Pf growth 48h	SARS PLpro yeast	Pf growth 96h
CCOc1ccc(/C=C/C(=O)Nc2ccc(C(N)=O)cc2)cc1OC	5%	9%	14%	-13%
S=C(NCCCN1CCOCC1)Nc1ccc(Cl)c(Cl)c1	1%	-11%	-14%	17µM*
CC(=O)c1c(C)[nH]c(C(=O)OCC(=O)c2ccc(Br)cc2)c1C	5%	.	.	.
CCOCCCNC(=O)N[C@H](C(=O)OC)C(C)CC (stereo not given in full)	-2%	?	0%	?
COc1ccc(S(=O)(=O)Nc2ccc(F)c(F)c2)cc1Cl	8%	14%	-17%	.
CCOc1ccc(-n2c(-c3ccc(Br)cc3)c[n+]3c2CCCCC3)cc1	1%	5.2µM*	-3%	?
CC(C(=O)O)n1nnc2ccccc21 (stereo not given)	-11%	33%	0%	58%
O=C1NCC(COCc2ccco2)O1 (stereo not given)	-3%	8%	1%	?
Cc1cc(C(=O)COC(=O)c2ccc(O)cc2)c(C)n1CC1COc2ccccc2O1 (stereo not given)	-9%	?	-7%	13µM*
